Rows were chosen to be rich in hits. Some 4.1% of all compounds tested hit in one or more screens of this group.
RecA splice inh: inhibitors of M. tuberculosis RecA intein splicing; cell-free RecA intein splicing, fluorescence; inhibition, % (concentration not given with the values); P9WHJ3; 290,000 tested, 0.75% active; in the data active means inhibition above about 30%;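 further: 0% = vehicle wells and 100% = reference inhibitor control wells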
Mtb UGM inh: Mtb UDP-galactopyranose mutase inhibition; P9WIQ1; purified UGM, fluorescence polarization probe displacement; inhibition, % at 10 µM; 320,000 tested, 0.06% active; AID 504406; in the data active means inhibition above about 10%, passing the limit was not always enough
Rv3671c protease: inhibitors of M. tuberculosis serine protease Rv3671c. 320,000 tested, 0.048% active. inhibition, % at 5.96 µM. P9WHR9. AID 2606; in the data active means inhibition above about 38%;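 further: extracellular domain of Rv3671c used as enzyme; 0% = enzyme with DMSO and 100% = no enzyme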
BH1578 lux ind: induces V. cholerae light production without autoinducers; V. cholerae BH1578 lux reporter, luminescence, 6 h; activation, % at 18.7 µM; 350,000 tested, 0.16% active; in the data active means activation mostly above about 9.7%, no sharp cut-off
GDH-TPI counter-1: inhibits GDH-TPI coupling enzymes, artifact for Mtb FBA screen | AID 588335 | inhibition, % at 4.8 µM | 360,000 tested, 1.2% active | GDH-TPI coupled enzyme counterscreen, NADH absorbance; in the data active means inhibition above about 30%;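 further: 0% = DMSO wells and 100% = wells lacking the enzyme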
FBA Mtb inh: inhibitors of M. tuberculosis fructose-bisphosphate aldolase | P9WQA3 | inhibition, % at 1 µM | purified M. tuberculosis FBA, fluorescence read-out | 360,000 tested, 2.3% active;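 further: 0% = vehicle and 100% = reference inhibitor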
Mtb FBA confirm: confirmation of M. tuberculosis fructose-bisphosphate aldolase inhibitors; shares compounds with FBA Mtb inh; purified M. tuberculosis FBA, fluorescence read-out; inhibition, % at 1 µM; 5,600 tested, 78% active;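 further: 0% = vehicle wells and 100% = reference inhibitor wells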
GDH-TPI counter-2: counter-screen for M. tuberculosis FBA inhibitors: GDH-TPI coupled enzyme inhibition | shares compounds with FBA Mtb inh | GDH-TPI coupled enzyme counterscreen, fluorescence | inhibition, % at 1 µM | 5,600 tested, 81% active | AID 652141; in the data active means inhibition above about 10%
GDH-TPI DR: inhibits GDH-TPI coupling enzymes in dose response. shares compounds with FBA Mtb inh. GDH-TPI coupled enzyme assay, fluorescence, artifact counterscreen. IC50, µM. 170 tested, 79% active. AID 652145; call rule not given here
Active calls of the source: *; i = inactive; nt = no result given; + = active, no number. Unless noted, no stated cut-off is given here; in the data, active means inhibition above about 27%; inactive means the rest.

SMILES	RecA splice inh	Mtb UGM inh	Rv3671c protease	BH1578 lux ind	GDH-TPI counter-1	FBA Mtb inh	Mtb FBA confirm	GDH-TPI counter-2	others
O=C(CCS(=O)(=O)c1ccccc1)Nc1ccc2c(c1)C(=O)NC2=O	-2	-1	-7	0	1	50*	+	+
CC1(C)Oc2cc3oc(=O)ccc3cc2C[C@@H]1O	nt	4	0	i	14	65*	105*	107*
COc1ccc2c(OC)c3ccoc3nc2c1OC	-2	-3	1	0	1	96*	192*	166*
COc1ccc(-c2c(-c3ccccc3)n(C)c3ccccc23)cc1	nt	0	2	-2	7	41*	6	-1
CC(=O)Nc1ccc(S(=O)(=O)Nc2ccn(Cc3ccccc3Cl)n2)cc1	2	nt	nt	1	11	-1	nt	nt
CC(C)(c1ccc(O)cc1)c1ccc(O)c(C(=O)O)c1	nt	nt	nt	0	0	61*	60*	52*
Cc1onc(-c2ccccc2)c1C(=O)Nc1ccc(S(=O)(=O)N2CCOCC2)cc1	0	1	-8	0	-9	-4	nt	nt
CCCc1cc(=O)oc2cc(C)cc(OCC(=O)Nc3ccc(S(N)(=O)=O)cc3)c12	-1	3	-5	0	7	19	nt	nt
CC(C)Oc1ccc(S(=O)(=O)N2CCOCC2)cc1NC(=O)CN1C(=O)c2ccccc2C1=O	nt	nt	nt	i	-1	-1	nt	nt
CCOc1ccccc1/C=C/c1cc(C(=O)O)c2ccccc2n1	1	2	0	-7	9	29*	91*	71*
CCOCCCNC(=O)c1cc2c(=O)n(CC)c3ccccc3c2s1	-1	-1	-6	-1	12	59*	+	+
Cc1ccc2c(CN3CCN(Cc4ccccc4)CC3)cc(=O)oc2c1	-1	3	5	-1	6	0	nt	nt
COC(=O)/C(C#N)=C/c1c(N2CCN(c3ccccc3)CC2)nc2c(C)cccn2c1=O	3	nt	nt	i	-1	-1	nt	nt
COC(=O)CCCC1=CC2=C(c3ccccc3)C(=O)C(C)(OC(=O)C3CCCC3)C(=O)C2=CN1Cc1ccco1 (stereo unspecified)	8	2	-8	0	3	-4	nt	nt
CN1CCN(C(=O)c2cccc(-c3cnc4cnc(-c5ccccc5Oc5ccccc5)cn34)c2)CC1	nt	nt	nt	i	5	36*	113*	102*
CCC(/C=C1\Oc2ccc(OC)cc2N1C)=C\c1sc2ccccc2[n+]1CCCS(=O)(=O)[O-]	nt	nt	nt	i	-4	-3	nt	nt
COc1cc2ccc(=O)oc2c2ccoc12	-3	-4	-3	i	18	35*	+	155*
CC(=O)NC(=S)Nc1ccc(-c2nc3ccc(C)cc3s2)cc1	-4	3	-5	i	5	6	nt	nt
Cc1cc2nc(-c3ccc(SCC(=O)N4CCN(C(=O)c5ccco5)CC4)nc3)[nH]c2cc1C	4	1	-8	-1	48*	35*	44*	27*
O=C(NCc1ccncc1)Nc1ccc(F)cc1	-1	-1	2	0	-6	0	nt	nt
Cc1ccc(C(=O)Nc2cccc(S(=O)(=O)N3CCCC3)c2)o1	nt	1	1	0	-5	4	nt	nt
CCN(CC)CCN(C(=O)c1ccc2c(c1)CCCC2)c1nc2cc(OC)c(OC)cc2s1	1	3	0	i	0	-4	nt	nt
Oc1ccccc1-c1nc2c3ccccc3c3ccccc3c2[nH]1	2	2	-5	i	12	94*	99*	90*
FCc1nc2nc(Cl)c(Cl)nc2[nH]1	nt	nt	nt	i	24	2	nt	nt
CCn1c(=O)c2[nH]c(Cl)nc2n(CC)c1=O	nt	nt	nt	0	11	-2	nt	nt
SMILES	RecA splice inh	Mtb UGM inh	Rv3671c protease	BH1578 lux ind	GDH-TPI counter-1	FBA Mtb inh	Mtb FBA confirm	GDH-TPI counter-2	others
CC1=CC(C)(C)N2C(=O)C3(C(C#N)=C(N)Oc4cc(C)oc(=O)c43)c3cc(C)cc1c32 (stereo unspecified)	2	1	0	0	5	-1	nt	nt
COc1ccc(-c2cn3cc(Cl)ccc3n2)cc1OC	3	-2	3	i	16	57*	72*	47*
CCOc1ncccc1C(=O)OCC(=O)Nc1ccc(-c2nc3ccc(C)cc3s2)cc1	0	1	-7	0	14	34*	33*	23*
CC(=O)NC(c1cccs1)c1cc(Cl)c2ccccc2c1O (stereo unspecified)	nt	1	-4	-8	16	36*	84*	58*
COc1ccc(/C=C2\SC(=O)N(CC(=O)NNC(=O)c3ccccc3O)C2=O)cc1OC	3	-2	-17	3	23	-6	nt	nt
COc1ccc(COC(=O)CNC(=O)C2CCCCC2)cc1F	nt	4	4	nt	-3	0	nt	nt
CC1(c2ccc3ccccc3c2)NC(=O)N(CC(=O)N2CCC(C(N)=O)CC2)C1=O (stereo unspecified)	-1	0	3	i	1	54*	96*	63*
Cc1ccc(C)n1-c1ccc(C(=O)NN)s1	4	0	0	-3	21	-2	nt	nt
Cc1ccc(SCc2[nH]nc3c2C(c2cccnc2)C(C#N)=C(N)O3)cc1 (stereo unspecified)	13	1	-16	-4	6	-1	nt	nt
COc1cc2c(cc1O)C[C@H]1c3c(cc(O)c(OC)c3-2)CCN1C	nt	-1	6	i	4	47*	32*	23*
COc1ccc2nc(/N=C(\N)NC(=O)C(C)(C)C)nc(C)c2c1	-5	0	7	1	5	46*	10	-4	GDH-TPI DR=3.6*
O=C(c1nc2ccc(Cl)cn2c1CNCCc1cnccn1)N1CCCCCCC1	0	1	-10	i	2	4	nt	nt
CCOC(=O)Nc1ccc2c3c(cccc13)-c1ccccc1-2	nt	nt	nt	0	13	57*	70*	61*
Cc1ccc2cc(C#N)c(NCCNC(=O)C3CCC3)nc2c1C	-7	3	4	0	-1	52*	2	-2
Cc1ccc(-n2nc3ccc(N)cc3n2)cc1	-30	3	-2	-1	20	64*	39*	23*
NS(=O)(=O)c1cccc(NC(=O)c2cc(-c3cccs3)nc3ccccc23)c1	nt	2	-36	i	13	26	nt	nt
CCCOC(=O)C1=C(C)NC2=C(C(=O)CC(C)(C)C2)C1c1ccc(N(C)C)cc1 (stereo unspecified)	1	2	5	0	12	2	nt	nt
O=c1oc2c(O)cccc2cc1-c1nc2ccccc2[nH]1	-181	-4	nt	0	5	55*	142*	103*
CC(C)NC(=O)N(C)C[C@@H]1Oc2cc(C#Cc3ccccn3)ccc2S(=O)(=O)N([C@@H](C)CO)C[C@H]1C	nt	nt	nt	-2	4	-1	nt	nt
Cc1ccc(S(=O)(=O)/N=C2/NC(=O)/C(=C\c3ccco3)S2)cc1	nt	1	-2	i	22	0	nt	nt
CCCn1nc(C(=O)NC2CCCc3ccccc32)c2ccccc2c1=O (stereo unspecified)	13	nt	0	-3	6	-3	nt	nt
COCCCNC(=O)CCC(=O)Nc1ccc2nc(N3CCOCC3)cc(C)c2c1	-3	-2	-5	0	8	88*	3	-1

Source: PubChem BioAssay (several laboratories)
